Experimental data reported in PubChem BioAssay (NCATS).
Inconclusive results are not listed. Active and inactive are the calls of the source. The call rests on the fitted dose curve; in most records, active means well fitted inhibition curve with a large enough effect; inconclusive means small, poorly fitted or top-dose-only effect; inactive means flat fitted curve, though single readings scatter.

How the values were obtained:
Experiment in all cases: qHTS profiling for inhibitors of Plasmodium falciparum proliferation (AID 504749); further: nearly all actives have a fitted effect of over 60% in size
Details in all cases: P. falciparum in erythrocytes, SYBR Green DNA, 72 h; series mostly up to 28.7 µM
CP237 = test system: CP237
Outline: (§1)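 Infected RBCs, 0.3% parasitemia/2.5% Hct final; cpd 72 h, 37 C, 5% CO2; lysis buffer with saponin/triton/SYBR Green I, o/n RT dark; FI 485/535; norm. to artemisinin (0.29 uM) and DMSO.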

CP238 = test system: CP238
Outline: as §1

CP247 = test system: CP247
Outline: as §1

CP250 = test system: CP250
Outline: as §1

CP252 = test system: CP252
Outline: as §1

CP256 = test system: CP256
Outline: as §1

CP262 = test system: CP262
Outline: as §1

CP265 = test system: CP265
Outline: as §1

CP266 = test system: CP266
Outline: as §1

CP268 = test system: CP268
Outline: as §1

CP269 = test system: CP269
Outline: as §1

CP286 = test system: CP286
Outline: as §1

CP291 = test system: CP291
Outline: as §1

CP297 = test system: CP297
Outline: as §1

CP305 = test system: CP305
Outline: as §1

CP315 = test system: CP315
Outline: as §1

CP325 = test system: CP325
Outline: as §1

CP329 = test system: CP329
Outline: as §1

CP335 = test system: CP335
Outline: as §1

CP260 = test system: CP260
Outline: as §1

Measured: Potency
Potency means the concentration at half of the fitted maximal effect.

FC1(F)C(F)(F)C(F)(F)C2(F)C(F)(F)C(F)(F)C(F)(F)C(F)(F)C2(F)C1(F)F (stereo not given)
not listed: CP260
inactive: all other assays above

CC(C)(C)NC[C@H](O)COc1nsnc1N1CCOCC1
active: CP237 5.01 µM | CP260 7.94 µM | CP265 6.31 µM | CP269 15.1 µM | CP291 13.5 µM | CP305 15.1 µM | CP335 8.49 µM
inactive: CP262 | CP266 | CP315

CN1CCN(C2=Nc3cc(F)ccc3Cc3ccccc32)CC1
active: CP237 7.08 µM
not listed: CP247 | CP256 | CP265 | CP266 | CP297 | CP335
inactive: all other assays above

CCc1ccc(C(=O)C(C)CN2CCCCC2)cc1 (stereo not given)
not listed: CP260
inactive: all other assays above

Cc1nc(-c2ccc(Cl)cc2)oc1COC(C)(C)C(=O)O
not listed: CP247
inactive: all other assays above

COc1cc(C(=O)N2CCCCCCC2)cc(OC)c1OC
not listed: CP250
inactive: all other assays above

NC(N)=NN=C(/C=C/c1ccc([N+](=O)[O-])o1)/C=C/c1ccc([N+](=O)[O-])o1
active: CP237 3.55 µM | CP247 7.08 µM | CP250 11.2 µM | CP260 3.55 µM | CP286 2.24 µM | CP335 4.78 µM
inactive: CP262

Cc1cc2c(OCC(CNC(C)(C)C)OC(=O)c3ccccc3)cccc2[nH]1 (stereo not given)
active: CP237 11.2 µM | CP260 11.2 µM | CP286 8.91 µM
not listed: CP247 | CP268 | CP269 | CP291 | CP297 | CP305 | CP335
inactive: all other assays above

COc1cc(O)c(C(=O)c2ccccc2)cc1S(=O)(=O)O
not listed: CP256 | CP265 | CP269 | CP305 | CP335 | CP260
inactive: all other assays above

CCCN(CCc1cccs1)[C@H]1CCc2c(O)cccc2C1
active: CP237 3.16 µM | CP238 10 µM | CP247 8.91 µM | CP252 11.2 µM | CP260 12.6 µM | CP265 11.2 µM | CP268 10.7 µM | CP269 15.1 µM | CP286 10 µM | CP291 10.7 µM | CP297 6.75 µM | CP305 13.5 µM | CP325 12 µM | CP335 8.49 µM

CC(C)Nc1cccnc1N1CCN(C(=O)c2cc3cc(NS(C)(=O)=O)ccc3[nH]2)CC1
not listed: CP247 | CP262
inactive: all other assays above

C#C[C@]1(O)CC[C@H]2[C@@H]3CCC4=CC(=O)CC[C@@H]4[C@H]3CC[C@@]21CC
active: CP237 6.31 µM
not listed: CP260
inactive: all other assays above

CCN(CC)CCOC(=O)C1(c2ccccc2)CCCC1
inactive: CP238 | CP250 | CP252 | CP256 | CP262 | CP265 | CP329
active: CP237 2.82 µM

N/C(=N\N=C\c1ccc(Cl)cc1)N/N=C/c1ccc(Cl)cc1
active: CP237 10 µM | CP256 10 µM | CP260 3.55 µM | CP286 3.55 µM
not listed: CP238 | CP247 | CP250 | CP252 | CP265 | CP335
inactive: all other assays above

NC(=S)N/N=C/c1cccnc1
not listed: CP247
inactive: all other assays above

CCNC(=O)/C=C/c1cccc(Br)c1
not listed: CP247 | CP250 | CP252 | CP256 | CP265 | CP260
inactive: all other assays above

C[N+]1(CC2COC(c3ccccc3)(C3CCCCC3)O2)CCCCC1 (stereo not given)
active: CP237 7.08 µM | CP238 7.08 µM | CP252 10 µM | CP256 10 µM | CP260 4.47 µM | CP262 5.36 µM | CP265 10 µM | CP266 8.49 µM | CP268 7.57 µM | CP269 4.78 µM | CP286 5.01 µM | CP291 4.78 µM | CP297 6.01 µM | CP305 4.78 µM | CP315 6.01 µM | CP325 6.75 µM

CC1(COc2ccc(CC3SC(=O)NC3=O)cc2)CCCCC1 (stereo not given)
not listed: CP247 | CP297
inactive: all other assays above

CN(C)CCN1C(=O)c2ccccc2N(C)c2ccccc21
active: CP237 3.98 µM | CP265 12.6 µM | CP297 13.5 µM
inactive: CP250 | CP262 | CP266 | CP315 | CP329

CCCCCN=C(N)N/N=C/c1c[nH]c2ccc(OC)cc12
active: CP237 5.01 µM | CP260 5.01 µM | CP265 4.47 µM | CP269 13.5 µM | CP291 13.5 µM | CP335 6.01 µM
inactive: CP262 | CP315

CC(C)(Cc1c[nH]c2ccccc12)NCC(O)COc1ccccc1C#N (stereo not given)
inactive: CP315 | CP325
active: CP237 10 µM

COc1ccc(C(=O)c2ccccc2)c(O)c1
not listed: CP250 | CP265 | CP305 | CP335 | CP260
inactive: all other assays above

C[N+]1(C)CCC(=C(c2ccccc2)c2ccccc2)CC1
inactive: CP237 | CP238 | CP247 | CP250 | CP252 | CP265 | CP297 | CP315 | CP329

CN1CCc2cccc3c2[C@H]1Cc1ccc(O)c(O)c1-3
active: CP237 6.31 µM | CP250 8.91 µM | CP260 11.2 µM | CP266 8.49 µM | CP269 16.9 µM | CP286 6.31 µM | CP335 3.79 µM

NCc1ccccc1Sc1ccccc1CO
active: CP237 8.91 µM
not listed: CP256 | CP262 | CP268 | CP297 | CP335
inactive: all other assays above

O=C(Oc1cccc2cccnc12)c1ccccc1
not listed: CP315 | CP325 | CP260
inactive: all other assays above

Cc1cccc(C)c1NC(=O)c1ccccc1C(=O)O
not listed: CP256
inactive: all other assays above

CN(CCCN1c2ccccc2CCc2ccccc21)CC(=O)c1ccc(Cl)cc1
inactive: CP262 | CP305 | CP315
active: CP237 12.6 µM | CP260 10 µM | CP265 11.2 µM | CP286 7.08 µM | CP335 13.5 µM

Oc1c(Cl)cc(Cl)c(Cl)c1Cc1c(O)c(Cl)cc(Cl)c1Cl
inactive: CP256
active: CP237 11.2 µM | CP238 10 µM | CP247 8.91 µM | CP252 8.91 µM | CP315 6.75 µM | CP329 13.5 µM

CC(C)NCC(O)c1ccc2ccccc2c1 (stereo not given)
active: CP237 4.47 µM | CP238 10 µM | CP247 7.94 µM | CP252 11.2 µM | CP260 6.31 µM | CP265 10 µM | CP286 11.2 µM | CP335 12 µM
inactive: CP266 | CP329

CN(C)CCC[C@@]1(c2ccc(F)cc2)OCc2cc(C#N)ccc21
not listed: CP256 | CP269 | CP297 | CP315
inactive: all other assays above

NC(N)=NCc1cccc(I)c1
not listed: CP262 | CP297 | CP335 | CP260
inactive: all other assays above

O=S(c1cc(Cl)cc(Cl)c1O)c1cc(Cl)cc(Cl)c1O
active: CP237 7.08 µM | CP250 28.2 µM
inactive: CP286
